{"source": "PubChem BioAssay (Tox21)", "note": "Results filed as inconclusive are left out. Calls of active or inactive are those of the source. The call rests on the fitted dose curve. On the % scale 0 is the no-effect control and ±100 the full control effect.", "data": [{"test": "qHTS assay to identify small molecule agonists of the NFkB signaling pathway - cell viability counter screen (AID 1159515); further: nearly all actives have a fitted effect of over 55% in size", "conditions": "NFkB-bla ME-180 viability, CellTiter-Glo luminescence, 5 h; series mostly up to 61 µM; activity, negative = cytotoxic: at the top concentration", "description": "National Center for Advancing Translational Sciences [NCATS]\nNIH Chemical Genomics Center [NCGC]\nU.S. Environmental Protection Agency [EPA]\nNational Institutes of Environmental Health Sciences [NIEHS]\nNational Toxicology Program [NTP]\nU.S. Food and Drug Administration [FDA]\nTranscription factors and their stimulated target gene expression play pivotal roles across many cellular processes including responses to environmental stimuli. Proper regulation of associated pathways is critical to maintain cell health and function. Constitutive activation of transcription factor pathways has been implicated in tumors as it may block cellular functions such as apoptosis and lead to invasion and metastasis. One important transcription factor that stimulates gene expression in response to cytokines, UV radiation, and other stimuli is nuclear factor-kappa B (NFkB). To measure activation of the NFkB pathway, the CellSensor NFkB-bla ME-180 cell line (Life Technologies, Carlsbad, CA) that stably expresses beta-lactamase reporter gene under the regulation of a NF-kB response element was used. This assay allows measurement of the NFkB pathway activity induced by compounds in a ME-180 cell line. This system quantitates NF-kB activity using a FRET-based assay system where beta-lactamase expression disrupts FRET, allowing for fluorescent measurement of activity. This cell line has been used to screen the Tox21 10K compound library and to identify compounds that induce the NFkB pathway activity. The cytotoxicity of the Tox21 compound library against the NFkB-bla ME-180 cell line was tested in parallel by measuring cell viability using the CellTiter-Glo assay in the same wells.\nTox21 Assay Protocol Summary:\nNFkB-bla ME-180 cells were dispensed at 2,000 cells/6 uL of assay medium per well into black wall/clear-bottom 1536-well plates using a Multidrop Combi (ThermoFisher Scientific, Waltham, MA) dispenser. After the assay plates were incubated at 37 C and 5% CO2 for an overnight, 23 nL of compounds dissolved in DMSO, positive controls or DMSO only was transferred to the assay plate by a Pintool station (Kalypsys, San Diego, CA). The assay plates were incubated at 37 C and 5% CO2 for 5 hr. One uL of LiveBLAzer B/G FRET substrate (Life Technologies) was added using a Flying Reagent Dispenser (Aurora Discovery, San Diego, CA) and the plates were incubated at room temperature for 1.5 hr. Fluorescence intensity (405 nm excitation, 460 nm and 530 nm emissions) was measured using an Envision plate reader (PerkinElmer, Shelton, CT). For cytotoxicity, 3 ul/well of CellTiter-Glo reagent was added into the assay plates using an FRD. After 30 min incubation at room temperature, the luminescence intensity was measured using a ViewLux plate reader (PerkinElmer).", "values": [{"smiles": "O=C1CCN(c2ccccc2)N1", "activity, negative = cytotoxic": "0.336% [at 78.8 µM] (inactive)"}, {"smiles": "CC1CN(c2ccccc2)NC1=O", "note": "(stereo not given)", "activity, negative = cytotoxic": "5.84% (inactive)"}, {"smiles": "CCCCC(CC)COC(=O)COc1cc(Cl)c(Cl)cc1Cl", "note": "(stereo not given)", "activity, negative = cytotoxic": "-0.145% (inactive)"}, {"smiles": "CC1(O)CSC(C)(O)CS1", "note": "(stereo not given)", "activity, negative = cytotoxic": "8.28% (inactive)"}, {"smiles": "CCCCNc1ccc(C(=O)OCCN(CC)CC)cc1", "activity, negative = cytotoxic": "0.528% (inactive)"}, {"smiles": "CN1CCN(C2=Nc3ccccc3Oc3ccc(Cl)cc32)CC1", "activity, negative = cytotoxic": "-2.99% (inactive)"}, {"smiles": "CC1=C2[C@H](/C=C(\\C)C(=O)O)CC[C@@H](C)[C@H]2CC1", "activity, negative = cytotoxic": "7.58% [at 78.8 µM] (inactive)"}, {"smiles": "CCNCCO", "activity, negative = cytotoxic": "-0.34% (inactive)"}, {"smiles": "OCc1ccccc1O", "activity, negative = cytotoxic": "4.46% (inactive)"}, {"smiles": "CC(C)S", "activity, negative = cytotoxic": "-2.4% [at 78.8 µM] (inactive)"}, {"smiles": "Cc1c[nH]c(=S)[nH]c1=O", "activity, negative = cytotoxic": "1.43% (inactive)"}, {"smiles": "O=C(O)C(=O)Cc1c[nH]c2ccccc12", "activity, negative = cytotoxic": "3.82% (inactive)"}, {"smiles": "CC(C)Nc1nc(N)nc(Cl)n1", "activity, negative = cytotoxic": "9.14% (inactive)"}, {"smiles": "FC(F)(F)C(Cl)(Cl)Cl", "activity, negative = cytotoxic": "3.83% (inactive)"}, {"smiles": "N#Cc1ccc(C(c2ccc(C#N)cc2)n2cncn2)cc1", "activity, negative = cytotoxic": "-11.8% (inactive)"}, {"smiles": "CCCCCCCCCC/C=C/C#N", "activity, negative = cytotoxic": "1.93% (inactive)"}, {"smiles": "Cc1cc2c(s1)Nc1ccccc1N=C2N1CCN(C)CC1", "activity, negative = cytotoxic": "2.1% (inactive)"}, {"smiles": "CC1(C)S[C@@H]2[C@H](NC(=O)C(C(=O)O)c3ccccc3)C(=O)N2[C@H]1C(=O)O", "note": "(stereo not given in full)", "activity, negative = cytotoxic": "-0.627% (inactive)"}, {"smiles": "CC1=C(CC(=O)O)c2cc(F)ccc2/C1=C\\c1ccc(S(C)(=O)=O)cc1", "activity, negative = cytotoxic": "-2.21% (inactive)"}, {"smiles": "C=CC(C)(O)CC/C=C(\\C)CCC=C(C)C", "note": "(stereo not given)", "activity, negative = cytotoxic": "-1.78% (inactive)"}, {"smiles": "Cc1ncc(CO)c(CN)c1O", "activity, negative = cytotoxic": "0.4% (inactive)"}, {"smiles": "C=CCCCCCCCCO", "activity, negative = cytotoxic": "11.4% (inactive)"}, {"smiles": "CCCCC1CCC(=O)O1", "note": "(stereo not given)", "activity, negative = cytotoxic": "4.05% (inactive)"}, {"smiles": "O=C(Cl)c1cccc([N+](=O)[O-])c1", "activity, negative = cytotoxic": "14.8% (inactive)"}, {"smiles": "COC(=O)/C=C(/C)N", "activity, negative = cytotoxic": "3.02% (inactive)"}, {"smiles": "O=C1C=CC(=O)O1", "activity, negative = cytotoxic": "-9.42% [at 78.8 µM] (inactive)"}, {"smiles": "CCc1nnc(NS(=O)(=O)c2ccc(N)cc2)s1", "activity, negative = cytotoxic": "-7.19% (inactive)"}, {"smiles": "NC(=O)Cc1cccc(C(=O)c2ccccc2)c1N", "activity, negative = cytotoxic": "6.12% (inactive)"}, {"smiles": "Oc1ccccc1C=NCc1ccccc1", "activity, negative = cytotoxic": "10.4% (inactive)"}, {"smiles": "C[C@]12CCC(=O)C=C1CC[C@@H]1[C@@H]2CC[C@@]2(C)[C@H]1CC[C@]2(O)C(=O)CO", "activity, negative = cytotoxic": "0.575% (inactive)"}, {"smiles": "COc1ccc(Nc2ccc(OC)cc2)cc1", "activity, negative = cytotoxic": "0% [at 78.8 µM] (inactive)"}, {"smiles": "C/C(=N\\O)[C@@H](C)NCC(C)(C)CN[C@H](C)/C(C)=N/O", "activity, negative = cytotoxic": "3.98% (inactive)"}, {"smiles": "Cc1cc2nc(N)sc2cc1C", "activity, negative = cytotoxic": "-19.8% [at 78.8 µM] (inactive)"}, {"smiles": "O=c1[nH]cnc2c1ncn2[C@@H]1O[C@H](CO)[C@@H](O)[C@H]1O", "activity, negative = cytotoxic": "-4.99% (inactive)"}, {"smiles": "CC(C)(C)c1cccc(O)c1", "activity, negative = cytotoxic": "-0.942% (inactive)"}, {"smiles": "CCOc1ccc(NS(=O)(=O)c2ccc(N)cc2)nn1", "activity, negative = cytotoxic": "-0.512% (inactive)"}, {"smiles": "CCN(CC)C(=O)N(CC)CC", "activity, negative = cytotoxic": "-3.17% (inactive)"}, {"smiles": "CCOC(=O)NCCC[Si](OCC)(OCC)OCC", "activity, negative = cytotoxic": "1.66% (inactive)"}, {"smiles": "CCOC(=O)COc1ccc2c(c1)CC(NCC(O)c1cccc(Cl)c1)CC2", "note": "(stereo not given)", "activity, negative = cytotoxic": "-12.5% (inactive)"}, {"smiles": "COc1nc(C)nc(NC(=O)NS(=O)(=O)c2ccccc2OCCCl)n1", "activity, negative = cytotoxic": "17% (inactive)"}]}]}
